Records with an inconclusive call do not appear. The source made the active and inactive calls. Unless noted, calls follow the shape of the dose curve; as a rule, active = well fitted curve in the direction sought with a large enough effect in the repeat runs; inconclusive = weak or mixed curves; inactive = no such curve, though single readings can be large; an effect the other way counts as inactive or inconclusive.
Legend:
[1] = qHTS assay to identify small molecule phospholipidosis (PLD) inducers (AID 1259344; active = well fitted curve in the direction sought with a large enough effect; an effect the other way counts as inactive or inconclusive)
Summary of the method: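 Accumulated phospholipid, stained red by LipidTOX during 24 h compound treatment of HepG2 cells at 37 C, is quantified from images as pit number and intensity, normalised per cell using Hoechst-stained nuclei.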

[2] = qHTS assay to identify small molecule HDAC inhibitors (AID 1259364);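 also: wild-type HCT-116 cells with endogenous class I/II HDAC activity; top concentration of the series differs between compounds; nearly all actives have a fitted effect of over 45% in size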
Summary of the method: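 HCT-116 (wild type), 1,500 cells/well, overnight; compound 2 hr 37C 5% CO2; HDAC-Glo I/II reagent 30 min RT; luminescence readout.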

[3] = qHTS assay to identify small molecule HDAC inhibitors - cell viability counter screen (AID 1259365); also: series mostly up to about 92 µM; nearly all actives have a fitted effect of over 50% in size
Summary of the method: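 HCT-116 (wild type), 1,500 cells/well, overnight 37C/5% CO2; compound in DMSO 2hr; CellTiter-Glo 30min RT; luminescence read.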

[4] = qHTS assay to identify small molecule agonists of the sonic hedgehog signaling (Shh) pathway - cell viability counter screen (AID 1259366); also: nearly all actives have a fitted effect of over 50% in size; also: potency is read from the fitted curve at half-maximal effect
Summary of the method: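 CellTiter-Fluor fluorescence read-out, 1 hr at 37C, added after 23hr compound exposure. Cells: 3T3 Gli1-Luc, an NIH/3T3 clone with stably integrated Gli1-Luc reporter, plated 4hr before compound.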

[5] = qHTS assay to identify small molecule antagonists of the sonic hedgehog signaling (Shh) pathway - cell viability counter screen (AID 1259367); also: nearly all actives have a fitted effect of over 55% in size; also: potency is read from the fitted curve at half-maximal effect
Summary of the method: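 CellTiter-Fluor signal in conditioned medium-stimulated 3T3 Gli1-Luc cells, 23 hr compound exposure, 37C.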

[6] = qHTS assay to identify small molecule agonists of the sonic hedgehog signaling (Shh) pathway (AID 1259368; calls by dose curve;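 also: NIH/3T3-derived 3T3Gli1-Luc cells carrying a stable Gli1-driven firefly luciferase reporter; series mostly up to about 92 µM; nearly all actives have a fitted effect of over 15% in size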)
Summary of the method: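 Read-out: firefly luciferase luminescence from a Gli1 response element reporter stably integrated in NIH/3T3-derived 3T3Gli1-Luc cells, measured 30 min at room temperature after reagent addition. Compound exposure lasted 24 hr at 37 C, 5% CO2.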

[7] = qHTS assay to identify small molecule antagonists of the sonic hedgehog signaling (Shh) pathway (AID 1259369; calls by dose curve; also: nearly all actives have a fitted effect of over 45% in size; also: potency is read from the fitted curve at half-maximal effect)
Summary of the method: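 Luminescence readout: firefly Luc under Gli1 response element in 3T3Gli1-Luc cells (NIH/3T3 clone). Antagonist mode, stimulation by conditioned medium; compound exposure 24hr at 37 C, 5% CO2.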

[8] = molecular target: Estrogen receptor beta (Homo sapiens) (UniProt Q92731); assay: qHTS assay to identify small molecule agonists of the estrogen receptor beta (ER-beta) signaling pathway (AID 1259377; active = well fitted activation curve with a large enough effect in the signal ratio in the repeat runs, not every such curve was filed as active; the % refers to the signal ratio)
Sequence of Estrogen receptor beta (Homo sapiens) (Q92731 whole entry, looked up): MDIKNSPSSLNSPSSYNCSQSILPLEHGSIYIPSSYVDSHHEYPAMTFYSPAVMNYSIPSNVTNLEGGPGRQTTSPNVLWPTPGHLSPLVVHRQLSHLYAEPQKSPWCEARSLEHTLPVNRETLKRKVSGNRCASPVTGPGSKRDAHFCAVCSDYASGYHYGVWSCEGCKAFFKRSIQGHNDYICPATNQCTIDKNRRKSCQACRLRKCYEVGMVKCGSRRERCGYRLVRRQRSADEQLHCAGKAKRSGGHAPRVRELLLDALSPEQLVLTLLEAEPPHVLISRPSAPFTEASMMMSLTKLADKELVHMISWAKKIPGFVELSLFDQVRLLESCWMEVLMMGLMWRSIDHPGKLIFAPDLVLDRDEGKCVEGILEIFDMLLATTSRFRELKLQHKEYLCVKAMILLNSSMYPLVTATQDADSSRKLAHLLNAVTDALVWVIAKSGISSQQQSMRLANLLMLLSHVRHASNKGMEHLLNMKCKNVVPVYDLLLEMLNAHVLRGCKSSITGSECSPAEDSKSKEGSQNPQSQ
Summary of the method: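 Beta-lactamase reporter readout: fluorescence of LiveBLAzer B/G FRET substrate after 2 h at room temperature, following 16 h compound treatment of ER-beta-UAS-bla HEK293T cells at 37C in 2% charcoal-stripped FBS medium.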

[9] = molecular target: Estrogen receptor beta (Homo sapiens) (UniProt Q92731); assay: qHTS assay to identify small molecule antagonists of the estrogen receptor beta (ER-beta) signaling pathway (AID 1259378; active = well fitted inhibition curve with a large enough effect in the signal ratio in the repeat runs, not every such curve was filed as active; the % refers to the signal ratio)
Summary of the method: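 Antagonist mode: compounds added to beta-lactamase reporter HEK293T ER-beta-UAS cells stimulated with E2 (1nM final), 16 hr at 37C. LiveBLAzer B/G FRET substrate, 2 hours room temperature, fluorescence read-out.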

[10] = qHTS assay to identify small molecule agonists of the androgen receptor (AR) signaling pathway in the presence of an antagonist - cell viability counter screen (AID 1259379); also: nearly all actives have a fitted effect of over 25% in size; also: potency is read from the fitted curve at half-maximal effect;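 as to activity change, negative = cytotoxicity: MDA-kb2 human breast cancer cells carrying an MMTV luciferase reporter; series mostly up to about 92 µM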
Summary of the method: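 Viability counter screen: CellTiter-Fluor fluorescence, measured in the same wells as the luciferase read-out. MDA-kb2 cells, 3,000/well, with nilutamide at 3.0uM final and compounds at 15 concentrations, 16 hr at 37C, 0% CO2.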
% is scaled to controls: 0 for no effect and ±100 for the full control effect.

O=C1C2CC3CC1CC(O)(C3)C2
inactive: Potency [1]

CC(CNC(=O)c1cccnc1)NC(=O)c1cccnc1 (stereo unspecified)
inactive: Potency [1]

C=CCN1C(=O)C(CC(C)C)NC1=S (stereo unspecified)
inactive: Potency [1]

C[S+](C)CCC(N)C(=O)O (stereo unspecified)
inactive: Potency [1]

CCN(CC)C(=O)c1cccnc1
inactive: Potency [1]

O=C(CCCN1CCN2CCCC2C1)c1ccc(F)cc1 (stereo unspecified)
inactive: Potency [1]

CC(C)(Oc1ccc(C2CCCc3ccccc32)cc1)C(=O)O (stereo unspecified)
inactive: Potency [1]

O=S(=O)(O)CC(S)CS (stereo unspecified)
inactive: Potency [1]

CN1CC[C@H](c2c(O)cc(O)c3c(=O)cc(-c4ccccc4Cl)oc23)[C@H](O)C1
inactive: Potency [1] | Potency [2] | Potency [3] | Potency [6] | outcome [8]
active: Potency [4] 0.376 µM | Potency [5] 0.298 µM | Potency [7] 0.0473 µM

COC(=O)c1ccc([N+](=O)[O-])cc1
inactive: Potency [2] | Potency [3] | Potency [4] | Potency [5] | Potency [6] | Potency [7]

CC(C)C[C@@H](NC(=O)[C@@H](O)[C@H](N)Cc1ccccc1)C(=O)O
inactive: Potency [1]

Cn1ccnc1
inactive: Potency [2] | Potency [3] | Potency [4] | Potency [5] | Potency [6] | Potency [7] | outcome [8] | Potency [9]

COC(=O)[C@H]1[C@H]2C[C@H]3c4[nH]c5ccccc5c4CCN3C[C@H]2CC[C@@H]1O
inactive: Potency [1]

NC(=O)CC[C@@H]1NC(=O)[C@H](Cc2ccccc2)NC(=O)[C@H](Cc2ccc(O)cc2)NC(=O)[C@@H](N)CSSC[C@@H](C(=O)N2CCC[C@H]2C(=O)N[C@@H](CCCN=C(N)N)C(=O)NCC(N)=O)NC(=O)[C@H](CC(N)=O)NC1=O
inactive: Potency [1]

c1ccc(-c2ccc(C(c3ccccc3)n3ccnc3)cc2)cc1 (stereo unspecified)
inactive: Potency [1] | Potency [3] | Potency [4] | Potency [5] | Potency [6]

CCCCCCCCCCCCCCCCC(C(=O)O)C(O)(CC(=O)O)C(=O)O (stereo unspecified)
inactive: Potency [1] | Potency [2] | Potency [3] | Potency [4] | Potency [5] | Potency [6] | Potency [7] | outcome [8] | Potency [9] | Potency [10]

O=C(CCN1CCC(c2ccccc2)C1)c1ccc2c(c1)OCCO2 (stereo unspecified)
active: Potency [4] 33.5 µM | Potency [7] 18.8 µM
inactive: Potency [1] | Potency [2] | Potency [3] | Potency [6] | outcome [8] | Potency [9]

O=C(N[C@H](CO)[C@H](O)c1ccc([N+](=O)[O-])cc1)C(Cl)Cl
inactive: Potency [1] | Potency [2] | Potency [3] | Potency [4] | Potency [5] | Potency [6] | Potency [7] | Potency [10]

NC(=O)c1ccccc1Cl
inactive: Potency [2] | Potency [3] | Potency [4] | Potency [5] | Potency [6] | Potency [7] | outcome [8] | Potency [9]

OCCCNc1ccccc1
inactive: Potency [1]

CCCCCCCCCCCC(=O)Cl
inactive: Potency [2] | Potency [3] | Potency [4] | Potency [5] | Potency [6] | Potency [7]

c1ccc2occc2c1
inactive: Potency [1] | Potency [2] | Potency [3] | Potency [4] | Potency [5] | Potency [6] | Potency [10]

C[C@H]1O[C@@H](O[C@H]2CC[C@@]3(C)[C@H](CC[C@@H]4[C@@H]3C[C@@H](O)[C@]3(C)[C@@H](C5=CC(=O)OC5)CC[C@]43O)C2)C[C@H](O)[C@@H]1O[C@H]1C[C@H](O)[C@H](O[C@H]2C[C@H](O)[C@H](O[C@@H]3O[C@H](CO)[C@@H](O)[C@H](O)[C@H]3O)[C@@H](C)O2)[C@@H](C)O1
inactive: Potency [2] | Potency [3] | Potency [4] | Potency [5] | Potency [6] | Potency [7]

Nc1ccc2c(S(=O)(=O)O)cccc2c1S(=O)(=O)O
inactive: Potency [2] | Potency [3] | Potency [4] | Potency [5] | Potency [6] | Potency [7]

CC(=O)[C@]1(O)Cc2c(O)c3c(c(O)c2[C@@H](O[C@H]2C[C@H](N)[C@H](O)[C@H](C)O2)C1)C(=O)c1ccccc1C3=O
inactive: Potency [2] | Potency [3] | Potency [6]
active: Potency [4] 0.944 µM | Potency [5] 1.19 µM | Potency [7] 0.0133 µM

FC(F)(F)COCC(F)(F)F
inactive: Potency [1]

Cc1c(O)c(=O)ccn1C
inactive: Potency [1]

COc1cc(/C=C/C(=O)CC(=O)/C=C/c2ccc(O)c(OC)c2)ccc1O
inactive: Potency [1] | Potency [2]
active: Potency [4] 30.8 µM | Potency [5] 24.5 µM | Potency [7] 8.69 µM | Potency [10] 54.8 µM

CC(=NCc1ccccc1)c1ccccc1O
inactive: Potency [1]

O=C(O)C[C@H](O)C[C@H](O)/C=C/c1c(C2CC2)nc2ccccc2c1-c1ccc(F)cc1
inactive: Potency [1] | activity change, negative = inhibition [2] -0.0181% [at 19 µM] | activity change, negative = cytotoxicity [3] 0.738% [at 19 µM] | viability change, negative = cytotoxic [4] -7.99% [at 19 µM] | viability change, negative = cytotoxic [5] -0.451% [at 19 µM] | activity change [6] -2.24% [at 18.9 µM, stronger effect = higher value] | activity change, negative = inhibition [7] -28% [at 19 µM] | activity change, negative = cytotoxicity [10] 0.182% [at 19 µM]
